{"source": "paper PMC7819943", "about": "“Rice protein-binding microarrays: a tool to detect cis-acting elements near promoter regions in rice”", "note": "Whole data set: some 35,000 sequences, median “fluorescence intensity (a.u.)” near 10,000, cut for the highest 2% near 52,000. The entries come from a sample that favours the highest values as a whole.", "data": [{"target": "T1, OsWOX13 (Oryza sativa, UniProt Q5QMM3 1-267)", "T1 sequence": "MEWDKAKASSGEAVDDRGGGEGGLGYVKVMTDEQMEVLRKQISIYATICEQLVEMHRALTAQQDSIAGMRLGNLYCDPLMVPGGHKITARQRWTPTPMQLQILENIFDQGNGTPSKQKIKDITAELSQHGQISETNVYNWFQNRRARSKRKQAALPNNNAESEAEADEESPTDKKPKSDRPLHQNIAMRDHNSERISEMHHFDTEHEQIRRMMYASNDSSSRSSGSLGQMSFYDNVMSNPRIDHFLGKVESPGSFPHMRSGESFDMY", "assay": "protein-binding microarray (RPBM); PBS, 2% BSA, 51.3 ng/ul salmon testes DNA, 50 uM zinc acetate, 200 nM TF, 25 C, 1 h; high values mean tight binding", "details": "protein: recombinant; tags: N-terminal polyhistidine and DsRed monomer fusion (pET32a); label: CyDye5-dUTP incorporated in the synthesized complementary strand; 3' TTTTT single-stranded linker to array surface; dsDNA, one strand shown", "in_short": "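A custom Agilent array was converted to double-stranded form by primer extension with Cy5-dUTP and blocked with 2% BSA. Protein at 200 nM in PBS with 2% BSA, salmon testes DNA and 50 µM zinc acetate was applied for 1 h at 25 °C, followed by washing. The proteins were polyhistidine–DsRed N-terminal fusions of transcription factors, expressed in E. coli BL21-CodonPlus and Ni–NTA-purified. The binding signal is per-feature fluorescence intensity (arbitrary units) from an Axon 4000B scanner.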", "values": [{"sequence": "CTAATTACGTCATGATTTGACAATGTGGTGTGGTGCTACACGGAGTCACCTAGTGCAG", "binding signal": "37500 fluorescence intensity (a.u.)"}, {"sequence": "TGATCTGATTGAACAGTCAATCACAGATTCACAGTAGGACCGGAGTCACCTAGTGCAG", "binding signal": "62500 fluorescence intensity (a.u.)"}, {"sequence": "CCCTCAATCAGCTGGTCGGCTGGTCGCACACACCACGTTCCGGAGTCACCTAGTGCAG", "binding signal": "11500 fluorescence intensity (a.u.)"}, {"sequence": "TCCTCTCTTAATTAATTATTAGCTCGTGTTAATTGTTAAACGGAGTCACCTAGTGCAG", "binding signal": "32800 fluorescence intensity (a.u.)"}, {"sequence": "TGTAATTATAATTTATTTTATTGTGATTTGATTTATCATCCGGAGTCACCTAGTGCAG", "binding signal": "59800 fluorescence intensity (a.u.)"}, {"sequence": "TTGCATGTTTGTGGATTGATACATTAGATATTGATCTATCCGGAGTCACCTAGTGCAG", "binding signal": "3540 fluorescence intensity (a.u.)"}, {"sequence": "TTATGTAATTATAATTTATTTTATTGTGACTTGATTTATCCGGAGTCACCTAGTGCAG", "binding signal": "34000 fluorescence intensity (a.u.)"}, {"sequence": "CGAATTAACTAGATCATATTACTCTTTCATGCAATAAACACGGAGTCACCTAGTGCAG", "binding signal": "4320 fluorescence intensity (a.u.)"}, {"sequence": "ATCACATAAAATTCCAGGGTTAATTGGATCCATGCTACTGCGGAGTCACCTAGTGCAG", "binding signal": "8150 fluorescence intensity (a.u.)"}, {"sequence": "ATTTGAATAATTAGGGAGTCTATGAACAGAAACATAGACCCGGAGTCACCTAGTGCAG", "binding signal": "6000 fluorescence intensity (a.u.)"}, {"sequence": "AATAGATTGATTGATTGATTGAATAATATAGATAGATTGACGGAGTCACCTAGTGCAG", "binding signal": "64400 fluorescence intensity (a.u.)"}, {"sequence": "GCATAACTAATTGTTGTTGCACATATTTTCTTTATAAAGCCGGAGTCACCTAGTGCAG", "binding signal": "15500 fluorescence intensity (a.u.)"}, {"sequence": "TCATTAACACATAATTAATTAAGTACTCCCTCCGTATTTTCGGAGTCACCTAGTGCAG", "binding signal": "20200 fluorescence intensity (a.u.)"}, {"sequence": "GGAACAGGTACCATAATTGTTAATAACCTAATACTGGGCCCGGAGTCACCTAGTGCAG", "binding signal": "5270 fluorescence intensity (a.u.)"}, {"sequence": "TTGGTGATTGAATCTGAACATGCTGGCCTTTGGGATGACTCGGAGTCACCTAGTGCAG", "binding signal": "28400 fluorescence intensity (a.u.)"}, {"sequence": "GCCTTAACTTTGTGATCATATCTTCATCTTCATTAGGCCTCGGAGTCACCTAGTGCAG", "binding signal": "4300 fluorescence intensity (a.u.)"}, {"sequence": "TTAAATTTAAATTTAAATTTAATTTTGAGATTTCTTTTCACGGAGTCACCTAGTGCAG", "binding signal": "55700 fluorescence intensity (a.u.)"}, {"sequence": "GCTGATGACTTTTCTCCCGGTTTCATATTTTCTTTTAGAACGGAGTCACCTAGTGCAG", "binding signal": "8420 fluorescence intensity (a.u.)"}, {"sequence": "ACTATATAATTAAAATAGATTTCACCCGTTGCAACGCACGCGGAGTCACCTAGTGCAG", "binding signal": "13300 fluorescence intensity (a.u.)"}, {"sequence": "AATCAATTTAATAATTGATTAAACAGAGCAAATTTTAGCTCGGAGTCACCTAGTGCAG", "binding signal": "65100 fluorescence intensity (a.u.)"}, {"sequence": "GCCGGTGATTGGCGTGGCGTGGCGTGGCGTGGCGCGGTGTCGGAGTCACCTAGTGCAG", "binding signal": "52600 fluorescence intensity (a.u.)"}, {"sequence": "TCGCTATAATTGACAGCGACCCTACCTTGGGCCACCGGACCGGAGTCACCTAGTGCAG", "binding signal": "57100 fluorescence intensity (a.u.)"}, {"sequence": "AAATTTAAATTTGAAGTTGATTTTAAGATATTTTCAACGTCGGAGTCACCTAGTGCAG", "binding signal": "21000 fluorescence intensity (a.u.)"}, {"sequence": "ATATAAATCAAATTTACAACTTTGCTGTAGCTATAATTTGCGGAGTCACCTAGTGCAG", "binding signal": "7160 fluorescence intensity (a.u.)"}, {"sequence": "GGGCCGTGATTGATTTGCTGGCGTGTGTGATTTTCAGCTGCGGAGTCACCTAGTGCAG", "binding signal": "62900 fluorescence intensity (a.u.)"}, {"sequence": "CTTAATTAATTAATAGCAGCAGCAATGCCACTGTGGCCATCGGAGTCACCTAGTGCAG", "binding signal": "53500 fluorescence intensity (a.u.)"}, {"sequence": "CTCAACATGAACTTCTTGATTACCTGTGACCCAGCCACGGCGGAGTCACCTAGTGCAG", "binding signal": "3150 fluorescence intensity (a.u.)"}, {"sequence": "AATTTTGATAGGGTAGAATTGAAAATGTTTATTTGGATTGCGGAGTCACCTAGTGCAG", "binding signal": "10500 fluorescence intensity (a.u.)"}, {"sequence": "ACTGTAATTTTAATTATATTATTGTTACACTATAATTGCACGGAGTCACCTAGTGCAG", "binding signal": "41800 fluorescence intensity (a.u.)"}, {"sequence": "CTTATATTTGCAAATATTGATGGTTGTTGACATATGAACTCGGAGTCACCTAGTGCAG", "binding signal": "3210 fluorescence intensity (a.u.)"}, {"sequence": "TTAACAATATTTTAATGATTGCTCTTGTGCTTAGAAAATTCGGAGTCACCTAGTGCAG", "binding signal": "5300 fluorescence intensity (a.u.)"}, {"sequence": "TAGAAGATAGATTGATTGATTGATATATACTATCTCTATACGGAGTCACCTAGTGCAG", "binding signal": "52600 fluorescence intensity (a.u.)"}, {"sequence": "CTCACATGTTAATTACCATCAATGTATTTTACTCTTTTAACGGAGTCACCTAGTGCAG", "binding signal": "16700 fluorescence intensity (a.u.)"}, {"sequence": "TGTTGACAAAATTAGCTGTTGCAACGCATACAGACTTCAACGGAGTCACCTAGTGCAG", "binding signal": "7410 fluorescence intensity (a.u.)"}, {"sequence": "TTGATTGTGAATTTATAATGTTTGGATATAATGATTACTTCGGAGTCACCTAGTGCAG", "binding signal": "34500 fluorescence intensity (a.u.)"}, {"sequence": "CTTTGTCTTTGTTTCTTGTTGATTGCAGGATCAAATCAACCGGAGTCACCTAGTGCAG", "binding signal": "5330 fluorescence intensity (a.u.)"}, {"sequence": "CCAAACAGATTGAACTCGACGATTGGACGAATACGGCGATCGGAGTCACCTAGTGCAG", "binding signal": "58900 fluorescence intensity (a.u.)"}, {"sequence": "AAAGGGTTAATTTGTCAAATTTTCGGGCTTTAGTGAAAAGCGGAGTCACCTAGTGCAG", "binding signal": "12700 fluorescence intensity (a.u.)"}, {"sequence": "GGATAAAATTTAAATTGTACCAGTTTACGACGAATTACATCGGAGTCACCTAGTGCAG", "binding signal": "8600 fluorescence intensity (a.u.)"}, {"sequence": "GAGCTATTAGATTGGCTATAGATAAATTAGAGCTAGTAGTCGGAGTCACCTAGTGCAG", "binding signal": "31600 fluorescence intensity (a.u.)"}, {"sequence": "GAAATAATTGATTGAATCCTATTCTATCCTCTAAAATTCCCGGAGTCACCTAGTGCAG", "binding signal": "30900 fluorescence intensity (a.u.)"}, {"sequence": "ATCTTAATTGAAACAAACACAGCTTTAGTATATGCATGTCCGGAGTCACCTAGTGCAG", "binding signal": "58900 fluorescence intensity (a.u.)"}, {"sequence": "CTTAATTGCGCGCGAATGGAGTAATACTAGTACTAGTATACGGAGTCACCTAGTGCAG", "binding signal": "15100 fluorescence intensity (a.u.)"}, {"sequence": "GGAATTAATTAATGAATCACGTAGGCTACCTGGGTTGAAGCGGAGTCACCTAGTGCAG", "binding signal": "45800 fluorescence intensity (a.u.)"}, {"sequence": "GACATATTGTCACCGGTTTTGATTAGTTGTGGATATCTGGCGGAGTCACCTAGTGCAG", "binding signal": "6960 fluorescence intensity (a.u.)"}, {"sequence": "CGGATCCCATTCAATCATTCATTCATGTCGGATTGATGCCCGGAGTCACCTAGTGCAG", "binding signal": "11800 fluorescence intensity (a.u.)"}, {"sequence": "ACGCCATGATTTGACAATGTGATGCTACAGTAAACATTTGCGGAGTCACCTAGTGCAG", "binding signal": "23300 fluorescence intensity (a.u.)"}]}]}
